Screens (PubChem BioAssay)
Algae TAG accum: inducers of triacylglycerol accumulation in Chlamydomonas reinhardtii algae; calls only at 10 µM (by protocol); Chlamydomonas reinhardtii TAG, Nile Red fluorescence, 72 h; AID 1159537; hit rate 0.84% among 44,000; call rule not given here;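 also: hits raise Nile Red signal meaning more stored TAG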
Active calls of the source: *; i = inactive; + = active, no number. The sample as a whole holds a higher share of hits than the screen did.

SMILES | Algae TAG accum
O=[N+]([O-])c1ccc(CN2CCN(C3CCCCC3)CC2)cc1 | i
COc1ccc(S(=O)(=O)Nc2ccc(S(=O)(=O)Nc3cc(C)nc(C)n3)cc2)cc1 | i
COc1ccccc1N1CCN(C2CCN(Cc3cccc(Cl)c3)CC2)CC1 | +
CCC1CCCCN1C(=O)c1ccc(Cl)cc1[N+](=O)[O-] (stereo not drawn) | +
COCC(C)NS(=O)(=O)c1ccc(F)cc1 (stereo not drawn) | i
COc1ccccc1CN1CCC(C(=O)N(CCN(C)C)Cc2ccccc2)CC1 | i
O=C(O)CCc1ccc(-c2ccc(F)cc2)o1 | i
COc1ccccc1N1CCN(C2CCN(Cc3ccc4c(c3)OCO4)CC2)CC1 | i
COc1ccc(CN2CCN(Cc3ccc4c(c3)OCO4)CC2)c(OC)c1 | i
Cc1ccnc(NS(=O)(=O)c2ccc(-n3cccc3)cc2)n1 | i
CCOc1ccc(NS(=O)(=O)c2ccc([N+](=O)[O-])cc2)cc1 | i
Cc1ccnc(NC(=O)c2ccc(Br)o2)c1 | i
Fc1ccccc1N1CCN(C2Cc3ccccc3C2)CC1 | i
CCCCSc1nnc(NC(=O)c2ccccc2)s1 | i
O=S(=O)(c1ccc(F)cc1)n1cccc1 | +
CCOc1ccc(OCCOCCN2CCCC2)cc1 | i
O=C(Nc1ccc2c(c1)OCO2)C(=O)NC1CCCC1 | i
CCC1(C)Cc2c(sc3nc(SCc4ccccc4)[nH]c(=O)c23)CO1 (stereo not drawn) | i
O=C(COc1cccc(Cl)c1)NCCc1nc2ccccc2[nH]1 | i
CS(=O)(=O)N(Cc1ccccc1)c1ccc(C(=O)O)cc1 | i
CC(=O)N(C1=C(Nc2ccccc2)C(=O)c2ccccc2C1=O)c1ccccc1 | +
CCOc1ccc(CN2CCC(C(=O)N(CCO)Cc3ccccc3)CC2)cc1 | i
O=C(c1ccc(I)cc1)N1CCN(c2ccc([N+](=O)[O-])cc2)CC1 | i
C(=C\c1ccccc1)/CN1CCN(C2C3CC4CC(C3)CC2C4)CC1 (stereo not drawn) | +
O=C(NC1CCCC1)c1ccc(F)cc1 | i
SMILES | Algae TAG accum
CCC(C)N(C(=O)c1cccc([N+](=O)[O-])c1)C(C)CC (stereo not drawn) | i
Cc1ccc(NC(=O)c2ccc(C(C)(C)C)cc2)cc1 | i
OC1CCCN(Cc2ccc3c(c2)Cc2ccccc2-3)C1 (stereo not drawn) | i
CCN1CCN(Cc2ccc(N(CC)CC)cc2)CC1 | +
O=C(CCC1CCCC1)N1CCN(C(=O)Cc2ccccc2)CC1 | i
CSc1nc2ccc(NC(=O)CSc3nnnn3-c3ccccc3)cc2s1 | i
CN(CC(O)COc1ccc(F)cc1)C1CCCCC1 (stereo not drawn) | +
c1coc(CN2CCN(C3CCCC3)CC2)c1 | i
CCCCOc1ccc(C(=O)Nc2ccc(NC(C)=O)cc2)cc1 | i
COc1ccc(C(=O)N2CCC(C(=O)Nc3ccc(I)cc3)CC2)cc1 | i
O=C(c1ccccc1)N1CCN(Cc2ccncc2)CC1 | i
COc1ccc(OCC(=O)Nc2cc(OC)c(OC)cc2C(=O)O)cc1 | i
Clc1cccc(N2CCN(Cc3ccsc3)CC2)c1 | +
C=CCc1ccccc1OCC(O)CN(C)C1CCCCC1 (stereo not drawn) | +
O=S(=O)(c1ccc(F)cc1)c1ccc(F)cc1 | i
COc1ccc(CC(=O)NC2CCCC2)cc1 | i
C=CCn1c(SCC(=O)c2ccccc2)nnc1-c1cccnc1 | i
Cc1c(NC(=O)c2c(O)c3ccccc3n(C)c2=O)c(=O)n(-c2ccccc2)n1C | i
CN1CCC(N(C)Cc2ccc(Cl)c(Cl)c2)CC1 | i
Cc1cccc(N2CCN(C(=O)C3CCN(Cc4cccnc4)CC3)CC2)c1C | i
COc1ccc(CNCc2ccc(OC)cc2)cc1 | i
O=[N+]([O-])c1cccc(CNC2CCCCCC2)c1 | +
O=C(Nc1cccnc1)c1ccc(-c2ccc(Cl)cc2)o1 | i
Cc1cc([N+](=O)[O-])ccc1NC(=O)c1ccc(C(C)(C)C)cc1 | i
Cc1ccc(C2C(=C(O)c3ccc(S(=O)(=O)N(C)C)cc3)C(=O)C(=O)N2CCCN(C)C)o1 (stereo not drawn) | i
SMILES | Algae TAG accum
Cc1[nH]nc(-c2ccc(O)c(O)c2O)c1-c1ccccc1 | i
O=C(O)CC(=O)NC12CC3CC(CC(C3)C1)C2 | i
C=CCc1cccc(C)c1OCCCN1CCN(C)CC1 | +
Cc1cc(C)c(S(=O)(=O)NCc2ccc(S(N)(=O)=O)cc2)c(C)c1 | i
CCN(Cc1ccccc1)C(=O)C1CCN(Cc2ccccc2F)CC1 | +
COc1ccccc1Cn1c(C(C)O)nc2ccccc21 (stereo not drawn) | +
O=C(O)c1ccc(NC(=O)c2ccccc2Cl)cc1 | i
COc1ccc(C(=O)Nc2ccc(S(=O)(=O)Nc3ncccn3)cc2)cc1[N+](=O)[O-] | i
COc1ccc(CN2CCN(C/C=C/c3ccccc3)CC2)c(O)c1 | i
C=CCc1cc(C)ccc1OCCCCN1CCCC1 | i
CC(C)(Oc1ccc(Cl)cc1)C(=O)N1CCN(c2cccc(Cl)c2)CC1 | i
O=C(Nc1ccc(I)cc1)C1CCCN1C(=O)Oc1ccccc1 (stereo not drawn) | i
Cc1ccc(C(=O)c2ccc(N3CCN(C)CC3)c(F)c2)cc1C | +
COc1ccc(-c2nc3cc(NC(=O)c4ccccc4)ccc3o2)cc1 | i
COc1ccc(S(=O)(=O)Nc2cccc(C)c2)cc1OC | i
N#C/C(=C/C=C/c1ccccc1)c1ccc([N+](=O)[O-])cc1 | i
c1ccc(N2CCN(Cc3cccs3)CC2)cc1 | i
